# Test results: ChEMBL document CHEMBL1157539, “Thousands of chemical starting points for antimalarial lead identification” (Nature, 2010)
# Tested on: HepG2
# Assay: GSK_TCMDC: Percent inhibition of human HepG2 cell line. Test compounds present at 10uM.
# Format: functional
row,SMILES,Inhibition [%]
1,O=[N+]([O-])c1cccc(NC(=S)N2CCCN(Cc3ccc(F)cc3F)CC2)c1,5
2,CCCCOc1ccccc1C(=O)NCc1csc(-c2ccccc2)n1,17
3,CC1(C)OC[C@]2(C)[C@@H](CC[C@]3(C)C4=CC(=O)CCC4CC[C@@H]23)O1 (stereo not given in full),0
4,CNc1ccc(CNCc2ccc(-c3ccc(-c4nc5cccc(C)c5[nH]4)cc3)cc2)cc1.O=C(O)C(F)(F)F,35
5,CC(=O)O.CCC[C@@H]([C@@H](CC1CCCCC1)C(=O)N[C@H](C(=O)Nc1nccc(N)n1)C(C)(C)C)N(O)C=O,25
6,COc1cc(F)c2nccc([C@@H](O)CN3CCC(NCc4cc5c(cc4F)OCCO5)CC3)c2c1,23
7,O=C(Cc1ccccc1)NC(CCN1CCC(O)(c2cccc(C(F)(F)F)c2)CC1)c1ccc(Cl)c(Cl)c1 (stereo not given),25
8,N=C(NCc1ccccc1)Nc1nc(-c2ccc(OCCCn3ccnc3)cc2)cs1,10
9,CC(C)(C)c1ccc(CN2CCC(NC(=O)c3cc(-c4cccc(C(F)(F)F)c4)cs3)C2)cc1.O=C(O)C(F)(F)F (stereo not given),24
10,O=C(/C=C/c1ccc(Cl)c(Cl)c1)NCCCCCN1CCC(NC(=O)Nc2ccc(F)cc2F)CC1,14
11,CCOc1cc(C=NNc2nc(C)cc(-n3nc(C)cc3C)n2)ccc1O,46
12,COc1c(I)cc(Cc2cnc(N)nc2N)cc1I,5
13,O=C(O)C(F)(F)F.c1ccc2c(c1)CN(Cc1ccsc1)CC1(CCN(Cc3c[nH]c4cnccc34)CC1)O2,38
14,Cc1cc(C(=O)CSc2nc3ccccc3n2-c2ccccc2)c(C)n1C1CCS(=O)(=O)C1 (stereo not given),0
15,Fc1ccc2[nH]c(-c3ccc(-c4cccc(CN5CCN(CCN6CCOCC6)CC5)c4)cc3)nc2c1.O=C(O)C(F)(F)F,35
16,Cl.O=C(N[C@@H](Cc1ccccc1)[C@H](O)CNC1CCc2ccccc2C1)c1cc(C2CCCC2)cc(N2CCCC2=O)c1 (stereo not given in full),23
17,O=C(NCCCCCN1CCC(c2c[nH]c3ccccc23)CC1)c1ccc(Cl)c(Cl)c1,48
18,Cc1cccc2nc(-c3cccc(-c4ccc(NC(=O)c5cnccc5C(F)(F)F)cc4)c3)[nH]c12,60

row,SMILES,Inhibition [%]
1,CN(C)Cc1cccc(-c2ccc(NC(=O)c3ccc4c(=O)n(Cc5ccoc5)cnc4c3)cc2)c1,54
2,COc1ccc(CNC(=O)Nc2cc3cc(-c4ccc(CN(C)C)cc4)ccc3n3c(C)nnc23)cc1,99
3,Cn1cncc1CNCc1ccc(-c2cccc(-c3nc4ccccc4[nH]3)c2)cc1.O=C(O)C(F)(F)F,19
4,Cl.Nc1c2c(nc3ccc(NC(=O)CCCCCCc4ccccc4)cc13)CCCC2,100
5,Cc1cccn2c(=O)c3cc(C(=O)NC4CCCCC4)c(=N)n(CCCn4ccnc4)c3nc12,1
6,CN1CCC(C(=O)N(Cc2ccc(-c3ccc(CNCCc4ccc(S(C)(=O)=O)cc4)cn3)cc2)Cc2ccc3c(c2)OCO3)CC1.O=C(O)C(F)(F)F,16
7,COc1cc(-c2ccc3c(-c4ccc(C(=O)N5CCN(C)CC5)cc4)n[nH]c3n2)cc(OC)c1OC,27
8,COc1c(C2CCN(CCCCNC(=O)c3cc(-c4ccc(Cl)cc4)oc3C)CC2)ccc2c1CCCC2,93
9,CN(C(=O)/C=C/c1cc(C(F)(F)F)ccc1F)C1CCN(CCCCCNC(=O)/C=C/c2ccc(Cl)c(Cl)c2)C1 (stereo not given),16
10,COc1cccc2c(N/N=C/c3ccccc3[N+](=O)[O-])ccnc12,8
11,Cc1cccc2nc(-c3ccc(-c4ccc(CNCCc5ccncc5)cc4)cc3)[nH]c12.O=C(O)C(F)(F)F,34
12,COc1ccc(Nc2ccnc3cc(-c4ccccn4)ccc23)cc1OC.Cl,14
13,Cc1cc(C2CCN(CCCCNC(=O)c3ccc(-c4ccc(C(F)(F)F)cc4)cc3)CC2)c(C)cc1OCC(N)=O,34
14,CN1CCCN(Cc2cccc(-c3ccc(NC(=O)c4ccc(Cl)cc4)cc3)c2)CC1.O=C(O)C(F)(F)F,31
15,NC1CCCN(Cc2cccc(-c3ccc(-c4nc5cc(F)ccc5[nH]4)cc3)c2)C1.O=C(O)C(F)(F)F (stereo not given),40
16,O=C(CCC1CCCC1)N(Cc1ccc(-c2ccc(CNCCc3ccccc3)cc2)cc1)C1CCCNC1.O=C(O)C(F)(F)F (stereo not given),99
17,Cc1ccc(-c2nnc3c4ccccc4c(C)nn23)cc1S(=O)(=O)N1CCN(CCO)CC1,16
